Assay results as given in PubChem BioAssay AID1159607 (Small Molecule Screening Facility, UW Madison, 2016).
Several values for one entry are separate records, joined by “and”; a condition that tells them apart may be missing. Identical values can stand only once. Hit rate of the full screen: of about 70,000 compounds, about 400 (0.57%) were called active. Cut-off read from the data, not from the text of the source: active = FP signal below about 40; inactive = the rest. The entries come from a sample that favours actives as a whole.

Each compound was assayed on RMI core complex (RMI1/RMI2) binding to FANCM MM2 peptide, human (assay: disruptors of RMI1/RMI2 association with MM2 peptide – biochemical, fluorescence polarization, human, primary screen (AID 1159607)). Conditions: RMI core complex with F-MM2 peptide, at 33 µM, stronger effect = lower value.

Row | SMILES | FP signal (polarization)
1 | CC(=O)NS(=O)(=O)c1ccc(NC(=O)c2cccn(Cc3cccc([N+](=O)[O-])c3)c2=O)cc1 | 51 (inactive)
2 | CSC(=NCc1ccccc1Cl)N/C(N)=N/[N+](=O)[O-] | 58 (inactive)
3 | CC12CCC3C(CCC4CC(O)CCC43C)C1C/C(=C\c1ccccc1Cl)C2=O (stereo not given) | 62 (inactive)
4 | CC(=O)NBr | 53 (inactive)
5 | CC(=O)O[C@H]1CC[C@@]2(C)C(=CCC3C2CC[C@]2(C)C(=O)CCC32)C1 (stereo not given in full) | -6 (active)
6 | CNC(=O)O/N=C\C(C)(C)SC | 58 (inactive)
7 | CN1CCc2cc3c(cc2[C@H]1[C@@H]1OC(=O)c2c1ccc1c2OCO1)OCO3 | 67 (inactive) and 61 (inactive)
8 | NCC(O)c1ccc(O)cc1 (stereo not given) | -18 (active) and 54 (inactive) and 46 (inactive)
9 | c1cncc(OCC2=NCCN2)c1 | 51 (inactive)
10 | COc1ccc2c(c1O)-c1cccc3c1[C@@H](C2)N(C)CC3 | 57 (inactive)
